Common to all, as to test: DAPPL (digital affinity profiling via proximity ligation, sequencing); 10 mM Tris-HCl pH 7.5, 50 mM NaCl, 1 mM DTT, 4% glycerol, room temperature, 30 min; GST-TFs on glutathione beads, 16-mer random dsDNA library, 0.1% formaldehyde crosslink after washing; high values mean tight binding
For one assay, the target named is T1, FLI1 (Homo sapiens, UniProt Q01543 1-452).
T1 sequence: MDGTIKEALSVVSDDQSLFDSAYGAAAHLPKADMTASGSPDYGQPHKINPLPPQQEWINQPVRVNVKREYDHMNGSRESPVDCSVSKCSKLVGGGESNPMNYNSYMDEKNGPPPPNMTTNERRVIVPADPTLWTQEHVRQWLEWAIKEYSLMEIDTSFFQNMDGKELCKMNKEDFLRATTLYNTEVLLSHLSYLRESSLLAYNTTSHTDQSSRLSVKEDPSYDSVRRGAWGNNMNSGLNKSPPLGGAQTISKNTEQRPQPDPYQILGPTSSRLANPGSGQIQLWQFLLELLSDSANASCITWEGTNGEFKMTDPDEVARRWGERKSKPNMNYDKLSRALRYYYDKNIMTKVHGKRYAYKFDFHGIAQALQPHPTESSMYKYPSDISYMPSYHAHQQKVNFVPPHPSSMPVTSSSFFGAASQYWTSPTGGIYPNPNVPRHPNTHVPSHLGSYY
Particulars: protein: recombinant; tags: N-terminal GST; dsDNA, one strand shown. Summed up: (§1)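 Pools of DNA-barcoded human transcription factors, expressed in yeast as GST fusions on glutathione beads and combined with a tag-only sample, were incubated with 200 nmole of a 16-mer random double-stranded DNA library. Incubation took 30 min at room temperature in Tris/NaCl/DTT/glycerol buffer and was followed by washing, 0.1% formaldehyde crosslinking, proximity ligation (BsaI/T4 ligase, 1 h, 37 °C), PCR amplification and sequencing on an Illumina NextSeq500. Binding signal is the ratio of a hexamer's read frequency for a factor to its frequency for the tag-only sample.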

The target of another assay is T2, ELK1 (Homo sapiens, UniProt P19419 1-428).
T2 sequence: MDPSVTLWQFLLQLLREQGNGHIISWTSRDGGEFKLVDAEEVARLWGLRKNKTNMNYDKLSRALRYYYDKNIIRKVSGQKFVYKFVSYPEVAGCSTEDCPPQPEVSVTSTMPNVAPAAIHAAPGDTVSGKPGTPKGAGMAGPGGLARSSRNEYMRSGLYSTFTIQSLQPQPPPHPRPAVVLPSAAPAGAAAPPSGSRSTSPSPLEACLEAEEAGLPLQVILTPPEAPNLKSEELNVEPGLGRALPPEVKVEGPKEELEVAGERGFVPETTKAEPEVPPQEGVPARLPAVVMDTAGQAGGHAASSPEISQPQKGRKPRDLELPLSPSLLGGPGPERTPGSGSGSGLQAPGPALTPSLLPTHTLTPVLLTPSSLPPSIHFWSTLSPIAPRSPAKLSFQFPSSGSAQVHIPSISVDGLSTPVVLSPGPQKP
Particulars: protein: recombinant; tags: N-terminal GST; dsDNA, one strand shown. Summed up:
as §1

Another assay deals with T3, GABPA (Homo sapiens, UniProt Q06546 1-454).
T3 sequence: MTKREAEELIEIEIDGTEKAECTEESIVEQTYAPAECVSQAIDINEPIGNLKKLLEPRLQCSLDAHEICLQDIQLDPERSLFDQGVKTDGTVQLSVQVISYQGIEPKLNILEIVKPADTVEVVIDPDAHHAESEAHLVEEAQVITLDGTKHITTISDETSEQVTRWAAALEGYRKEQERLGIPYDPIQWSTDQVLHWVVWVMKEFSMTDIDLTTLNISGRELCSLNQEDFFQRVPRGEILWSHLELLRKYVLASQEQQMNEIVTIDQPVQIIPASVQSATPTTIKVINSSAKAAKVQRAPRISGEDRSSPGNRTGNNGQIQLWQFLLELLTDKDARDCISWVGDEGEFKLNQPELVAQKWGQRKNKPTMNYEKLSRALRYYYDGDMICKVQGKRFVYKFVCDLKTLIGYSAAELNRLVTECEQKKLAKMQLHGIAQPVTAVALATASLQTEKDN
Particulars: protein: recombinant; tags: N-terminal GST; dsDNA, one strand shown. Summed up:
as §1

The target of the next assay is T4, ERG (Homo sapiens, UniProt P11308 1-479).
T4 sequence: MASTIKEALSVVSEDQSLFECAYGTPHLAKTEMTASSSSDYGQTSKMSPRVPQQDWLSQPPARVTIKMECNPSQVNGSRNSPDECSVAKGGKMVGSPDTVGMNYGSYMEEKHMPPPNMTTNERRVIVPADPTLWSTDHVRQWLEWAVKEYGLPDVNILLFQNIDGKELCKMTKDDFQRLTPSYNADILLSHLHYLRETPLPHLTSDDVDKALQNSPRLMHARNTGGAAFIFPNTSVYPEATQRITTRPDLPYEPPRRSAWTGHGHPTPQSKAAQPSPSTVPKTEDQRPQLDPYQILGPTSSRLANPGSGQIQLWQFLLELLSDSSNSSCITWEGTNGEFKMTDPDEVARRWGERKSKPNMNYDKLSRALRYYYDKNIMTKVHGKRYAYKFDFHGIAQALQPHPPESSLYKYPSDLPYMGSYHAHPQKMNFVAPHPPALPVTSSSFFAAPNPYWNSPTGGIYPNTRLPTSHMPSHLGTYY
The note with it: protein: recombinant; tags: N-terminal GST; dsDNA, one strand shown. The essentials: as §1

The next assay addresses ELF1 (Homo sapiens, UniProt P32519 1-619). The note with it: protein: recombinant; tags: N-terminal GST; dsDNA, one strand shown. Summed up: as §1
A further assay addresses T5, EHF (Homo sapiens, UniProt Q9NZC4 1-300).
T5 sequence: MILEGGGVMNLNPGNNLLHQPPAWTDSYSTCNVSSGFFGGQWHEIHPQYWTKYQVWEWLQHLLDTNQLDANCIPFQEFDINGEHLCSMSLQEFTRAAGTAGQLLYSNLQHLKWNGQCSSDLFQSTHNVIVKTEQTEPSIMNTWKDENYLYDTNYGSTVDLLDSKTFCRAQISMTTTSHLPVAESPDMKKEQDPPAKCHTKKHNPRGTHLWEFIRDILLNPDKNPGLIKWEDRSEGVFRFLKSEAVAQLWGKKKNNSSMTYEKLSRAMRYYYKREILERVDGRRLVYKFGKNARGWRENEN
The note with it: protein: recombinant; tags: N-terminal GST; dsDNA, one strand shown. Summed up: as §1

The next assay has as its target SPI1 (Homo sapiens, UniProt P17947 1-270). Particulars: protein: recombinant; tags: N-terminal GST; dsDNA, one strand shown. Summed up: as §1
In the next assay the target is SPIB (Homo sapiens, UniProt Q01892 1-262). The note with it: protein: recombinant; tags: N-terminal GST; dsDNA, one strand shown. Summed up:
as §1

Another assay concerns the target T6, FEV (Homo sapiens, UniProt Q99581 1-238).
T6 sequence: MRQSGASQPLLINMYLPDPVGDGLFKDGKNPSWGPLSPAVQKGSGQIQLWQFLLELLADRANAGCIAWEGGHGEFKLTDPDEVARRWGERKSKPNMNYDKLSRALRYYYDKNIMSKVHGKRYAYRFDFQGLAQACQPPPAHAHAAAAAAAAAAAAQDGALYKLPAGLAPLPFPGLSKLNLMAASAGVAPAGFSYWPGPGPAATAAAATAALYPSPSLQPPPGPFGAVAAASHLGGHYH
The note with it: protein: recombinant; tags: N-terminal GST; dsDNA, one strand shown. Summed up:
as §1

A further assay has as its target ETV5 (Homo sapiens, UniProt P41161 1-510). Particulars: protein: recombinant; tags: N-terminal GST; dsDNA, one strand shown. The essentials:
as §1

A further assay concerns the target HSF1 (Homo sapiens, UniProt Q00613 1-529). The note with it: protein: recombinant; tags: N-terminal GST; chain copies: 3; dsDNA, one strand shown. Summed up:
as §1

In a further assay the target is T7, SPIC (Homo sapiens, UniProt Q8N5J4 1-248).
T7 sequence: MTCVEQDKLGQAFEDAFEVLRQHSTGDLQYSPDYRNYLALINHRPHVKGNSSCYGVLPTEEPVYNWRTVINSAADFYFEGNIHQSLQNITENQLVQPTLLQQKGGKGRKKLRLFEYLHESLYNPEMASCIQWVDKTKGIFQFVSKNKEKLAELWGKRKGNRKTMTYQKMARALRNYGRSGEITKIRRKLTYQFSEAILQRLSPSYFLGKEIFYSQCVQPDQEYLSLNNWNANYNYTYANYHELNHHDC
The note with it: protein: recombinant; tags: N-terminal GST; dsDNA, one strand shown. Summed up:
as §1

The target in a further assay is ELF4 (Homo sapiens, UniProt Q99607 1-663). Particulars: protein: recombinant; tags: N-terminal GST; dsDNA, one strand shown. Summed up:
as §1

A further assay addresses T8, ELK4 (Homo sapiens, UniProt P28324-2 1-405).
T8 sequence: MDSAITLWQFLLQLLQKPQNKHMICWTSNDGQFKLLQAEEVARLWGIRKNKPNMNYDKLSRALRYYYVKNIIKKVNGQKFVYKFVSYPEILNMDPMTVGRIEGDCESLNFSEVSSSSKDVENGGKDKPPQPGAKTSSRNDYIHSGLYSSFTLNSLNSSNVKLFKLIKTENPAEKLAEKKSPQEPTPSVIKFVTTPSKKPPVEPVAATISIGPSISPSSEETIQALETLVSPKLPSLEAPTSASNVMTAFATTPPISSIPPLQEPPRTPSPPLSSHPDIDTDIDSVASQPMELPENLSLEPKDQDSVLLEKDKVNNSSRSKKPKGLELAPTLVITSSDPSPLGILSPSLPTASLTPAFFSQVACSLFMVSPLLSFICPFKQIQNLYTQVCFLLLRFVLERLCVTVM
The note with it: protein: recombinant; tags: N-terminal GST; dsDNA, one strand shown. Summed up: as §1

The next assay deals with T9, ETV2 (Homo sapiens, UniProt O00321 1-342).
T9 sequence: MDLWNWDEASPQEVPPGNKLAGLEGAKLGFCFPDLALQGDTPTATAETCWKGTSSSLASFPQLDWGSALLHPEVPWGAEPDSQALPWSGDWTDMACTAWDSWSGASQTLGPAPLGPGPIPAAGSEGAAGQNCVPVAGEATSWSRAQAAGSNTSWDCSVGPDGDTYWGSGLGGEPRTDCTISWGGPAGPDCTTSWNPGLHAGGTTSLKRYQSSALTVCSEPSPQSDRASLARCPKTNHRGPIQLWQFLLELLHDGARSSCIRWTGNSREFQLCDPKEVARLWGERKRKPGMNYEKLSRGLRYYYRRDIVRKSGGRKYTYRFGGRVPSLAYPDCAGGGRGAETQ
The note with it: protein: recombinant; tags: N-terminal GST; dsDNA, one strand shown. The essentials: as §1

In a further assay the target is T10, ELF3 (Homo sapiens, UniProt P78545 1-371).
T10 sequence: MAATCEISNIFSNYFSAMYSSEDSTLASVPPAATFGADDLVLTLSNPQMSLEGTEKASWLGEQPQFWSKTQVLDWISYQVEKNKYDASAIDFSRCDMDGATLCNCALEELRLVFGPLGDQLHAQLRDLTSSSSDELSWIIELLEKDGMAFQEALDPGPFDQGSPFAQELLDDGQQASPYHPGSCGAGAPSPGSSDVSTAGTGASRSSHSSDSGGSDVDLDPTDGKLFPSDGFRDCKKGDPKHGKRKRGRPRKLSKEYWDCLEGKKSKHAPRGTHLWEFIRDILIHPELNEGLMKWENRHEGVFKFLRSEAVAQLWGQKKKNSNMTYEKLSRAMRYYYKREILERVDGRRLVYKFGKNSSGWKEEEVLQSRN
The note with it: protein: recombinant; tags: N-terminal GST; dsDNA, one strand shown. Summed up: as §1

The target in another assay is CRX (Homo sapiens, UniProt O43186 1-299). Particulars: protein: recombinant; tags: N-terminal GST; dsDNA, one strand shown. Summed up: as §1
Sequence of CRX (O43186 whole entry): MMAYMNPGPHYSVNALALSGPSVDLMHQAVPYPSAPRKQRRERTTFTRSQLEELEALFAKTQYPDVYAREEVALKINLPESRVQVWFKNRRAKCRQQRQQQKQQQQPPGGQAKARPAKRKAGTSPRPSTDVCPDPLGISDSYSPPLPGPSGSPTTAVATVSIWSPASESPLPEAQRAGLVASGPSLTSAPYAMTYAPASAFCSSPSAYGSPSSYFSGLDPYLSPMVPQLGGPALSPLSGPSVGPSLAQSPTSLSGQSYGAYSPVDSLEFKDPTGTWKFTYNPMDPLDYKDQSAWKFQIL
The target in a further assay is ETV1 (Homo sapiens, UniProt P50549 1-477). The note with it: protein: recombinant; tags: N-terminal GST; dsDNA, one strand shown. Summed up: as §1
Sequence of ETV1 (P50549 whole entry): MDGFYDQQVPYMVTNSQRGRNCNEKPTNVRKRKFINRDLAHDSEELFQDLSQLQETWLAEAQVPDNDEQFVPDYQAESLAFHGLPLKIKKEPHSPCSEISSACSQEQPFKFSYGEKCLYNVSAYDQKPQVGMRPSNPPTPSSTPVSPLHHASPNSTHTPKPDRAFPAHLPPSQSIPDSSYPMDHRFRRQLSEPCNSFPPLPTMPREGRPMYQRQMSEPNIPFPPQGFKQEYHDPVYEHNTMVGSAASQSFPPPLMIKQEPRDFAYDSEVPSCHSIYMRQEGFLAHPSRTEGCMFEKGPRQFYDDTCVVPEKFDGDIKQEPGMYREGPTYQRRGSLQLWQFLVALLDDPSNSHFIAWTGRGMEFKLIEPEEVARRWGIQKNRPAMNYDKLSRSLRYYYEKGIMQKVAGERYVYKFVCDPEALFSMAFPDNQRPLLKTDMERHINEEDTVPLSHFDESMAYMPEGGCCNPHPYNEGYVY

The source of these data is paper PMC7862700, “An all-to-all approach to the identification of sequence-specific readers for epigenetic DNA modifications on cytosine”.

Sequence of SPIB (Q01892 whole entry): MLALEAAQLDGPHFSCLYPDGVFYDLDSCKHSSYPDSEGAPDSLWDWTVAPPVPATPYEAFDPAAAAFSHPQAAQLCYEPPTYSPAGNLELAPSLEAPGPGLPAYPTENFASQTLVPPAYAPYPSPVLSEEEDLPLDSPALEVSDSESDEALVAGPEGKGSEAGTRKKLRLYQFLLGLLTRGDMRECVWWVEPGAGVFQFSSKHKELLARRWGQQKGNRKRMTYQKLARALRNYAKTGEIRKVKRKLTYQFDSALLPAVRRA
Sequence of ELF4 (Q99607 whole entry): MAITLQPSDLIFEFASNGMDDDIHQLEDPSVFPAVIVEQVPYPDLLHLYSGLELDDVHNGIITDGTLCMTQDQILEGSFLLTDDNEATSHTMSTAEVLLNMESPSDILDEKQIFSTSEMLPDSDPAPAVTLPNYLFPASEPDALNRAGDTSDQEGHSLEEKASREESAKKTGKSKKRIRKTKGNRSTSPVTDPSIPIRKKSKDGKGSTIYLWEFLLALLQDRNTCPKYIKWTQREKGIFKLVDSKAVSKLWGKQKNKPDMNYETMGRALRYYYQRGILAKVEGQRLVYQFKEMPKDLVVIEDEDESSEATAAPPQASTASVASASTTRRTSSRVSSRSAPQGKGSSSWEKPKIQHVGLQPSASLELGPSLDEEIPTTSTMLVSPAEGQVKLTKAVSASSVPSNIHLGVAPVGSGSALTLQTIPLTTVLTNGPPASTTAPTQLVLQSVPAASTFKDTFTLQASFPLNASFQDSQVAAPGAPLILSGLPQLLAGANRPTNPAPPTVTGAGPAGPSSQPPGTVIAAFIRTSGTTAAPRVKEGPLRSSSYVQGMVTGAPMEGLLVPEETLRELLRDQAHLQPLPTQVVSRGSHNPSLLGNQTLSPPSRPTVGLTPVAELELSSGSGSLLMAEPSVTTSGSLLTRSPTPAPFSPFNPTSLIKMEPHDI
Sequence of ELF1 (P32519 whole entry): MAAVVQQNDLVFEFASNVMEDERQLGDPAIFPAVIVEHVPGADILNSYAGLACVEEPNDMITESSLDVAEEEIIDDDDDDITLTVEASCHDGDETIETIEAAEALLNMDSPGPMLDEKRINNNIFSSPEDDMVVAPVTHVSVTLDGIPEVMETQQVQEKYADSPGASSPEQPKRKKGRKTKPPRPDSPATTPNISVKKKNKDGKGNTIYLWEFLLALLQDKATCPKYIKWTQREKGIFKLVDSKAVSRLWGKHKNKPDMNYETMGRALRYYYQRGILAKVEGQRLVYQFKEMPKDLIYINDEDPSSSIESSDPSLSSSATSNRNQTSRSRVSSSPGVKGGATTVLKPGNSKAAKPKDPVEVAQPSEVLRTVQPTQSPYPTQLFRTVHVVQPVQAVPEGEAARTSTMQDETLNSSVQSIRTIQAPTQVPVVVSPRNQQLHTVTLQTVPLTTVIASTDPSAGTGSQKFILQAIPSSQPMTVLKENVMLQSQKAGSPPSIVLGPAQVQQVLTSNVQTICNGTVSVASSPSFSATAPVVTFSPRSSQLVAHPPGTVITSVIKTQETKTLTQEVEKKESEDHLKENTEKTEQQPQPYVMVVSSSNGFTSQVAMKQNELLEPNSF
Sequence of ETV5 (P41161 whole entry): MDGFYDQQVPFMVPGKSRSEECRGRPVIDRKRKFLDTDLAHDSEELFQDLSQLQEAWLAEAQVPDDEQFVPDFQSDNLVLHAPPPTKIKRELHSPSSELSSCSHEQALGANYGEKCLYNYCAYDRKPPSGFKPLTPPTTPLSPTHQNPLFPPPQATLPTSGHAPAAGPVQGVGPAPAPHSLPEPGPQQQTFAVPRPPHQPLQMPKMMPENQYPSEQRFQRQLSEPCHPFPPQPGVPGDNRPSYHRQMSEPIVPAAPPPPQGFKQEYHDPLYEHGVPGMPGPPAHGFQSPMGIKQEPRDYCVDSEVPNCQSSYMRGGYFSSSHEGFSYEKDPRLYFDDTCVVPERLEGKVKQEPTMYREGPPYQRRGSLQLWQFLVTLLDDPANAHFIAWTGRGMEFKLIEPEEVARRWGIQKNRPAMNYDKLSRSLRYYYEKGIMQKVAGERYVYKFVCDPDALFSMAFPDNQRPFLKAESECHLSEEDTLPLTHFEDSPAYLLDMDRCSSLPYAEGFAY
Sequence of HSF1 (Q00613 whole entry): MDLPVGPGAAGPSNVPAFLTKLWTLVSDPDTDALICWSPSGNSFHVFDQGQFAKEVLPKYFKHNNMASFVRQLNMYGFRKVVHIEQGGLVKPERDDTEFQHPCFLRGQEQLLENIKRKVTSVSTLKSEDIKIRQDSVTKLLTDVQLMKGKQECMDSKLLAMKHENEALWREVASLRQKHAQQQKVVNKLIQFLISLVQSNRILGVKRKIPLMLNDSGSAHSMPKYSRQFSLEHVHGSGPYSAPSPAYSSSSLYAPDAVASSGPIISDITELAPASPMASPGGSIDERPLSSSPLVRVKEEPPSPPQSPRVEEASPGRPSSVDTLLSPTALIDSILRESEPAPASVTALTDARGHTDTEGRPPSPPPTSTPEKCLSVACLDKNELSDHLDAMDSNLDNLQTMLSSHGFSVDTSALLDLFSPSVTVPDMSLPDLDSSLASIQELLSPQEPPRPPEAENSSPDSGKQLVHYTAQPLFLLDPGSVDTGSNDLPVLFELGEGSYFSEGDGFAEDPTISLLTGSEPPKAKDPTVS

For CCGAAA, the binding signal is 1.25 fold enrichment (6-mer frequency, TF over GST control) with FLI1; 1.23 fold enrichment (6-mer frequency, TF over GST control) in the assay with ELK1; 1.33 fold enrichment (6-mer frequency, TF over GST control) with GABPA; 1.2 fold enrichment (6-mer frequency, TF over GST control) in the assay with ERG; 1.25 fold enrichment (6-mer frequency, TF over GST control) with ELF1; 1.22 fold enrichment (6-mer frequency, TF over GST control) with EHF. Further, the binding signal was 1.21 fold enrichment (6-mer frequency, TF over GST control) with SPI1; 1.26 fold enrichment (6-mer frequency, TF over GST control) with SPIB; 1.17 fold enrichment (6-mer frequency, TF over GST control) with FEV; 1.25 fold enrichment (6-mer frequency, TF over GST control) with ETV5; 1.73 fold enrichment (6-mer frequency, TF over GST control) with HSF1; 1.31 fold enrichment (6-mer frequency, TF over GST control) with SPIC. In addition, the binding signal with ELF4 is 1.2 fold enrichment (6-mer frequency, TF over GST control); with ELK4, 1.14 fold enrichment (6-mer frequency, TF over GST control); with ETV2, 1.27 fold enrichment (6-mer frequency, TF over GST control); with ELF3 it was 1.17 fold enrichment (6-mer frequency, TF over GST control); with CRX it was 1.28 fold enrichment (6-mer frequency, TF over GST control); with ETV1, 1.23 fold enrichment (6-mer frequency, TF over GST control).
